Bioassay records deposited in PubChem BioAssay by National Center for Advancing Translational Sciences (NCATS).
Only some compounds are listed: those with a hit (about 14% of all), similar ones and a draw of the others.
HCMV inh = blocks human cytomegalovirus replication. 410,000 tested, 4.5% active. HFF cells, HCMV-luciferase reporter, 72 h; active compounds read low. activity change, negative = inhibition, % at 57.5 µM. AID 1259415; in the data active = activity change below about -60%; inconclusive = no clear call, values can overlap the other calls; inactive = above about -39%
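Luciferase read-out from HCMV-luciferase-infected HFFs (MOI 1 PFU/cell) 72 h post infection at 37C; compounds added after 16 h cell attachment; activity normalized between buffer-only basal and Salinomycin (10uM) inhibitor controls.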
Pf growth 96h = P. falciparum growth inhibition at 96 hours. P. falciparum luciferase reporter growth, 96 h. Potency, µM (top dose mostly 28.7 µM), usual class: inhibitors. 320,000 tested, 6.9% active. AID 504834
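Erythrocytes infected with luciferase-expressing P. falciparum were dispensed at 2% hematocrit and 0.05% parasitemia (final), then incubated with compounds 96 hours at 37 C in 5% CO2. Luminescence after detection reagent addition reported growth.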
FBPA Giardia inh = Giardia lamblia aldolase inhibition. A8B2U2. purified Giardia FBPA. Potency, µM (top dose mostly 59.6 µM), usual class: inhibitors. 290,000 tested, 0.71% active; note: nearly all actives have a fitted effect of over 55% in size
Target sequence (A8B2U2 whole entry, looked up): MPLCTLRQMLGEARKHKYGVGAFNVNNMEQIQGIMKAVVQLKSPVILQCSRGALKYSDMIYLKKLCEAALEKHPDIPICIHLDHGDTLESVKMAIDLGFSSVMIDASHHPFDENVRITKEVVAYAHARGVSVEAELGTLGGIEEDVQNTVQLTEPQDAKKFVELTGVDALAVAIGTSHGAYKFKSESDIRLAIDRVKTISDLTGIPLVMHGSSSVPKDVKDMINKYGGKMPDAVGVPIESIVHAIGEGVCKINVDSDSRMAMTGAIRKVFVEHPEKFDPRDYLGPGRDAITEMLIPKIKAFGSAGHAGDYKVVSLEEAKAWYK
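Giardia FBPA (40 nM reagent) was preincubated 10 min at RT with compound (up to 57.5 uM final), then substrate plus GAPDH/TPI/NAD/arsenate coupling system with diaphorase/resazurin was added; resorufin fluorescence (525/598 nm) was read after 20 min.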
Sm TGR inh = blocks Schistosoma mansoni thioredoxin glutathione reductase. Potency, µM (highest dose often 114 µM), usual class: inhibitors. purified TGR, DTNB reduction, TNB absorbance 405 nm. Q962Y6. 360,000 tested, 3% active; note: nearly all actives have a fitted effect of over 60% in size
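Kinetic colorimetric format: TGR-catalysed, NADPH-driven DTNB reduction monitored via TNB absorbance. Enzyme dispensed at 20 nM; compound exposure 15 min at room temperature before reaction start.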
Pf growth 48h = inhibits P. falciparum growth in the first generation, 48 h. Potency, µM (top dose mostly 28.7 µM), most hits filed as inhibitors. 310,000 tested, 5.9% active. P. falciparum luciferase growth in erythrocytes, 48 h
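Luciferase-expressing P. falciparum in infected erythrocytes (2% hematocrit, 0.1% parasitemia final) in RPMI 1640/0.5% Albumax were exposed to compound for 48 hours at 37 C, 5% CO2; growth read as luminescence.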
Numbers stand for hits; - = inactive; ? = inconclusive; . = not tested or not shown; ! = not active in a repeat. Unless noted, calls come from the whole dose curve; as a rule, active = well fitted curve in the direction sought with a large enough effect; inconclusive = small, poorly fitted or top-dose-only effect, or another doubt; inactive = no such curve, though single readings can be large; an effect the other way counts as inactive or inconclusive.

SMILES	HCMV inh	Pf growth 96h	FBPA Giardia inh	Sm TGR inh	Pf growth 48h
CC(=O)c1ccc(NC(=O)CN2CCOCC2)cc1	-	13µM	?	-	-
COc1cc(OC)c(S(=O)(=O)Nc2ccc(C(=O)O)cc2)cc1S(=O)(=O)Nc1ccc(C(=O)O)cc1	-	-	-	-	-
Nc1ncnc2c1ncn2[C@@H]1O[C@H](C(=O)Nc2ccc(Oc3ccccc3)nc2)[C@@H](O)[C@H]1O	-	.	.	.	.
COCC(C)n1c(SCc2cc(=O)n3cc(C)ccc3n2)nc2ccccc2c1=O (centres undefined)	-61	?	-	-	?
COc1cc(OC)c(/C=C2/C(=O)Nc3ccccc32)c(OC)c1	.	.	-	.	.
Cc1nc(N2CCN(c3ccccn3)CC2)c2c(C)c(C(=O)Nc3ccccc3F)sc2n1	-	?	-	-	6.6µM
CC(=O)N1CCCN(Cc2cn(-c3ccc(C)cc3)nc2-c2cccc(C)c2)CC1	-	?	-	-	9.28µM
Cc1cc(NC(=O)N(C)CCc2c(C)nn(C)c2C)ccc1Br	-	.	.	-	.
C=C(CO)C1Cc2c(ccc3c2OC2COc4cc(OC)c(OC)cc4C2C3=O)O1 (centres undefined)	.	.	-	.	.
CC(C)CCN1C(=O)c2ccccc2C1c1nnnn1C(C)C (centres undefined)	-	.	.	.	.
O=C(NCc1ccccc1CN1CCCC1)c1ccc(S(=O)(=O)Nc2ccccc2F)cc1	-75.4	.	.	.	.
COc1cccc(C(=O)OCC(=O)NCCCc2ccccc2)c1	-	-	-	79µM	.
CCCCCCN(C(=O)CCCCCN1C(=O)NC(c2ccccc2)C(C(=O)OCc2ccccc2)=C1C)C(C(=O)NCCCC)c1ccc(OCC(=O)OC)c(C(=O)OC)c1 (centres undefined)	-98.1	3.29µM	-	-	2.08µM
CCOC(=O)C(C#N)=C1CCN(Cc2ccccc2)CC1	-	7.38µM	-	?	.
CCOc1ccccc1NC(=O)C(OC(=O)c1ccccc1)c1ccccc1 (centres undefined)	-	?	-	-	-
COc1ccc(NC(=O)CN2C(=O)NC(C)(c3ccccc3)C2=O)c(OC)c1 (centres undefined)	-	-	-	-	-
COc1ccc(-c2c(C(=O)c3ccc(Br)cc3)[nH]c(N)c2C(=O)c2ccccc2)cc1OC	-	.	.	.	.
COc1ccc2c(c1)C(=O)[C@@H](O)[C@H](c1ccc(OC)c(Br)c1)O2	.	3.3µM	-	?	3.7µM
COc1ccc(NC(=O)c2sc3nc4c(cc3c2N)CN(Cc2ccccc2)CC4)cc1	-	.	.	-	.
COc1cc2c(c(OC)c1)C(c1cccc(OC)c1OC)CC(=O)N2 (centres undefined)	-	?	-	-	-
COc1cccc(-c2cc(C(=O)Nc3c(C)nn(Cc4ccccc4Cl)c3C)no2)c1	-	.	.	-	.
CN(c1ccccc1)c1nc(N)c(C#N)c(CC#N)c1C#N	-	?	-	-	-
COc1ccc(CCNC(=O)CCCc2ccccc2)cc1	-	10µM	-	-	-
CN(C)C(CNC(=O)c1ccc(Cl)c(S(=O)(=O)N2CCCCCC2)c1)c1ccccc1 (centres undefined)	-	?	.	-	5.22µM
CCS(=O)(=O)N1CCC(C(=O)Oc2ccccc2OC)CC1	-	13.1µM	-	-	-
SMILES	HCMV inh	Pf growth 96h	FBPA Giardia inh	Sm TGR inh	Pf growth 48h
Cc1ccc(-c2nc(CN3CCCCC3)cc(CN3CCCCC3)c2O)cc1	-	?	-	20µM	0.83µM
Nc1ccc(Cc2ccc([N+](=O)[O-])cc2)cc1	-64	.	.	.	.
CCN(CC)C(=O)Cn1c(=O)n(CC2CCC(C(=O)NC)CC2)c(=O)c2sccc21 (centres undefined)	-	.	.	-	.
COc1ccc2oc(C(=O)N3CCN(C(c4ccccc4)c4ccccc4)CC3)c(C)c2c1	?	4.7µM	.	-	3.7µM
N#Cc1c(SCC(=O)Nc2cccc(C(F)(F)F)c2)sc2c(O)cc(=O)[nH]c12	-	-	-	32µM	-
CCCCNC(=O)CS(=O)Cc1nc(-c2cccc(Cl)c2)oc1C (centres undefined)	-	-	-	31.6µM	.
Cc1c(C(=O)Nc2ccccc2F)sc2ncn(CC(=O)N3CCOCC3)c(=O)c12	-	?	-	-	-
CS(=O)(=O)N(CC(=O)NCCSC1CCCCC1)c1ccc2c(c1)OCO2	-	-	-	-	5.22µM
Cc1ccc2nc(Cl)c(C3CC(c4ccco4)=NN3C(=O)CCCC(=O)O)cc2c1 (centres undefined)	?	-	-	35.5µM	-
C=CCNC(=S)NNC(=O)COc1ccc2cc(Br)ccc2c1	-	?	-	.	-
c1ccc(CN(CC2=NCCN2)c2ccccc2)cc1	?	12µM!	-	-	-
CC1=C(C(=O)N(C(C)C)C(C)C)CC(CC(=O)NC2CCCC2)C(=O)N1Cc1ccccc1 (centres undefined)	-	.	.	.	.
CCOc1ccc(C(=O)Nc2nnc(S(=O)(=O)Nc3ccccc3C)s2)cc1	-	?	-	-	-
CC1(C)COC(/C=C/c2cccc([N+](=O)[O-])c2)=N1	-94.8	-	-	-	?
CCOC(=O)C1CCCN(C(=O)c2cc(C#N)cs2)CC1 (centres undefined)	-	.	.	.	.
O=C(/C(=C/O)N=Nc1cccc(C(F)(F)F)c1)c1ccccc1	?	?	-	-	?
COc1ccccc1CC(=O)N1CCN(c2ccccc2F)CC1	-	?	-	-	-
O=C(O)c1ccc2c(c1)C(=O)N(c1cccc3ccccc13)C2=O	-	-	-	-	-
Cc1ccccc1OCC(=O)Nc1ccc(C(=O)Nc2ccccc2C(=O)O)cc1	-69.9	?	.	?	?
COc1ccccc1Oc1nc2c(c(=O)n(Cc3ccccc3F)c(=O)n2C)n1C	-	15µM	-	2.8µM	-
C[C@]12CC[C@H](O)C[C@H]1CC[C@@H]1[C@@H]2C[C@@H](O)[C@]2(C)[C@@H](C3=CC(=O)OC3)CC[C@]12O	-99.9	-	.	-	-
O=C1CSC(c2cn(-c3ccccc3)nc2-c2ccc3c(c2)OCCO3)N1CCN1CCOCC1 (centres undefined)	-	-	-	-	8.28µM
COc1cccc(NC(=O)Cn2c(=O)n(Cc3ccccc3)c(=O)c3ccccc32)c1	-	.	.	-	.
O=C(O)c1ccc2c3c(ncnc13)-c1ccccc1C2=O	.	-	?	50.1µM	?
Cc1cccc(-n2c(O)c(C=Nc3ccccc3O)c3ccccc3c2=O)n1	-64	-	-	-	?
SMILES	HCMV inh	Pf growth 96h	FBPA Giardia inh	Sm TGR inh	Pf growth 48h
Cc1ccc2c(c1)Cc1c(nc(-c3ccc(Cl)cc3)nc1SCC(=O)N1CCCCC1)O2	-	.	.	-	.
O=C(Nc1cccc(Cl)c1)Nc1cc(S(=O)(=O)N2CCCCC2)ccc1Cl	-98.6	2.94µM	-	-	?
Cc1cccc(CN2CCN(C(=O)Cc3ccccc3)CC2)c1	-	?	?	-	?
O=C(c1cccs1)N1CCC(c2nc3c(nnn3Cc3c(Cl)cccc3Cl)c(=O)[nH]2)CC1	-	?	.	-	5.9µM
CSc1nc2ncncc2[nH]1	-	.	.	.	.
CCOC(=O)Nc1ccc2c(c1)N(C(=O)CCN1CCOCC1)c1ccccc1S2	?	?	-	-	15µM!
Cc1cccc(C)c1NC(=O)c1csc(COCCO)n1	-	.	.	.	.
